Measurements as given in the supplement of paper PMC6555819.

Key:
Test in all cases: PBM binding z-score (relative to random genomic background probes); higher = stronger binding; sequences stand for … in GC…GCGATTGACAGCGTAGAATGAAGG
[1] = test system: FXR:RXRa (NR concentration 270 nM, RXRa partner concentration 90 nM)
Method in brief: (§1)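 Custom Agilent 4×180K protein-binding microarrays carried double-stranded probes, each with a 34-nt variable region. These regions held direct-repeat seeds, single-nucleotide variants, half-site ablations and random human genomic background sequences. Ligand-free nuclear receptor dimers were incubated on the arrays for 1 h, antibodies against each partner (one per run) detected binding, and scanned fluorescence was regression-normalized. Binding z-scores take the random background probes as reference.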

[2] = test system: LXRa:RXRa (NR concentration 270 nM, RXRa partner concentration 90 nM)
Method in brief: as §1

[3] = test system: LXRa homodimer (NR concentration 270 nM)
Method in brief: as §1

[4] = test system: LXRb:RXRa (NR concentration 270 nM, RXRa partner concentration 90 nM)
Method in brief: as §1

[5] = test system: LXRb homodimer (NR concentration 270 nM)
Method in brief: as §1

[6] = test system: PPARa:RXRa (NR concentration 270 nM, RXRa partner concentration 90 nM)
Method in brief: as §1

[7] = test system: PPARg:RXRa (NR concentration 180 nM, RXRa partner concentration 90 nM)
Method in brief: as §1

[8] = test system: PPARg:RXRa 270nM:90nM, anti-RXR (NR concentration 270 nM, RXRa partner concentration 90 nM)
Method in brief: as §1

[9] = test system: PPARg:RXRa 30nM:10nM, anti-RXR (NR concentration 30 nM, RXRa partner concentration 10 nM)
Method in brief: as §1

[10] = test system: PPARg:RXRa 90nM:30nM, anti-RXR (NR concentration 90 nM, RXRa partner concentration 30 nM)
Method in brief: as §1

[11] = test system: PPARg:RXRa DBDmut IVT, anti-RXR (DBD mutation: RXRa K156A/R161A, NR concentration 270 nM, RXRa partner concentration 90 nM)
Method in brief: as §1

[12] = test system: PPARg:RXRa IVT, anti-PPARg (NR concentration 270 nM, RXRa partner concentration 90 nM)
Method in brief: as §1

[13] = test system: PPARg DBDmut:RXRa IVT, anti-PPARg (DBD mutation: PPARg1 K132A/R137A, NR concentration 270 nM, RXRa partner concentration 90 nM)
Method in brief: as §1

[14] = test system: PPARg DBDmut IVT, anti-PPARg (DBD mutation: PPARg1 K132A/R137A, NR concentration 270 nM)
Method in brief: as §1

[15] = test system: PPARg homodimer (NR concentration 180 nM)
Method in brief: as §1

[16] = test system: PXR:RXRa (NR concentration 270 nM, RXRa partner concentration 90 nM)
Method in brief: as §1

[17] = test system: PXR homodimer (NR concentration 270 nM)
Method in brief: as §1

[18] = test system: RARa:RXR (NR concentration 270 nM, RXRa partner concentration 90 nM)
Method in brief: as §1

[19] = test system: RARa homodimer (NR concentration 270 nM)
Method in brief: as §1

[20] = test system: RARb:RXRa (NR concentration 270 nM, RXRa partner concentration 90 nM)
Method in brief: as §1

| Sequence | PBM binding z-score [1] | PBM binding z-score [2] | PBM binding z-score [3] | PBM binding z-score [4] | PBM binding z-score [5] | PBM binding z-score [6] | PBM binding z-score [7] | PBM binding z-score [8] | PBM binding z-score [9] | PBM binding z-score [10] | PBM binding z-score [11] | PBM binding z-score [12] | PBM binding z-score [13] | PBM binding z-score [14] | PBM binding z-score [15] | PBM binding z-score [16] | PBM binding z-score [17] | PBM binding z-score [18] | PBM binding z-score [19] | PBM binding z-score [20] |
| --- | --- | --- | --- | --- | --- | --- | --- | --- | --- | --- | --- | --- | --- | --- | --- | --- | --- | --- | --- | --- |
| CGTCCAAGGTCATAGGAGGCCAGTGAAGACAGAT | 7.24 | 5.75 | 1.07 | 4.34 | 0.536 | 5.51 | 4.37 | 5.03 | 1.54 | 3.73 | 2.81 | 3.75 | 0.813 | 0.508 | 2.54 | 5.33 | 1.53 | 4.52 | 0.617 | 5 |
| TCTTGTAGATCAAGCAGATTAAGAAAGCCTGAGT | 0.096 | -0.059 | -0.156 | 0.0422 | -0.403 | 0.442 | -0.257 | 1.19 | 2.63 | 2.02 | 1.46 | 0.135 | -0.162 | 0.384 | -0.288 | 0.232 | -0.000804 | 0.536 | -0.326 | -0.301 |
| TTACCACGGTGAAGGTCGTTGATCCCTCTGTAGA | 1.28 | 1.71 | 0.151 | 1.26 | -0.41 | 1.57 | 0.322 | 1.94 | 0.678 | 1.24 | 0.157 | 1.1 | -0.118 | -0.0664 | 0.191 | 1.13 | 0.169 | 1.59 | -0.497 | 1.17 |
| CGTAGCAGGCCAGGGTCACTCAAGCATTTCGCTT | 2.18 | 1.78 | -0.329 | 2.14 | -1.14 | 2.89 | 0.663 | 1.49 | -0.228 | 0.716 | 0.638 | 1.11 | -0.725 | -1.16 | 0.494 | 2.28 | -0.189 | 2.69 | -0.182 | 2.66 |
| TCTGGTTGGTCACGGAGGTCACACACGACGGGTA | 3.5 | 3.63 | 2.85 | 3.58 | 1.47 | 3.99 | 3.13 | 3.7 | 2.69 | 3.15 | 1.74 | 3.7 | 1.34 | 1.67 | 4.27 | 4.9 | 2.06 | 4.93 | 2 | 4 |
| CCTACTGGGCCAAGTTCATTGATCAGTCAAAGCA | 0.51 | 0.916 | 0.751 | 0.634 | -0.712 | 1.83 | 1.24 | 2.02 | 0.309 | 1.6 | 3.93 | 3.54 | 0.0503 | -0.432 | 1.19 | 2.85 | 3.64 | 0.935 | 0.262 | 1.88 |
| CAGACTAGGTCAGGGCCAGTATAGGAGGAACGTT | 1.14 | 0.664 | -0.52 | 0.152 | -0.575 | 2.57 | 3.84 | 3.65 | 1.04 | 2.5 | 5.95 | 6.11 | 0.269 | 0.382 | 0.388 | 0.0784 | -0.249 | 0.723 | -0.255 | 3.12 |
| CCTACTGGGCCACGAAAGTTCATTGATTCAGTGA | 0.912 | 3.67 | 4.62 | 1.82 | -0.000733 | 2.69 | 2.47 | 2.77 | 0.297 | 1.86 | 6.16 | 5.56 | 0.407 | 0.518 | 1.35 | 4.97 | 6.21 | 2.03 | -0.507 | 2.72 |
| CATACAGGGTCAGCTAAGCCAGAGTAGGGACGGC | 4.23 | 2.89 | 0.0357 | 2.17 | 0.175 | 4.39 | 3.57 | 2.87 | 0.539 | 1.9 | 1.39 | 2.48 | 1.15 | 0.523 | 1.5 | 2.16 | -0.442 | 3.02 | 0.0387 | 3.9 |
